Screening results as filed in PubChem BioAssay.
ClpP mod – qHTS Assay for Activators of ClpP | purified B. subtilis ClpP, FRET peptide cleavage, 20 min | Potency, µM (doses to about 57.5 µM) | 1.9% of 340,000 active | AID 651965, 2013; active = well fitted falling curve with a large enough effect; inconclusive = small, poorly fitted or top-dose-only effect; inactive = no such curve, though single readings can be large or run the other way; note: the source files actives as falling curves though it sought activators and does not explain the sign; nearly all actives have a fitted effect of over 65% in size
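ClpP 10 microg/mL final, pH 8 Tris/KCl buffer with BSA, glycerol, Tween-20; compound pinned in; FRET-FV substrate; RT 20 min; Ex320/Em430; ΔFRET vs ADEP 5.8 microM, DMSO, no enzyme.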
Eya2 inh – Eya2 (human) phosphatase inhibition. O00167. recombinant Eya2, OMFP fluorescence dephosphorylation (OMFP is methylfluorescein phosphate). Potency, µM (doses to about 76.9 µM), actives largely listed as inhibitors. 0.006% of 330,000 active. AID 488837
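Eya2 protein (added as 0.2 uM solution) was preincubated with compound for 10 min at ambient temperature in 50 mM HEPES pH 7.5, 50 mM NaCl, 5 uM MgCl2, 0.05% BSA, 1 mM DTT. OMFP (added at 50 uM) then reacted 10 min; fluorescence read at 485/525 nm.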
GALK inh – inhibitors of human galactokinase; P51570; Purified GALK, Kinase-Glo residual ATP luminescence; Potency, µM (top dose mostly 57.5 µM), hits mostly inhibitors; 0.007% of 270,000 active; AID 1868
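Human GALK (5 nM) with 35 uM ATP and 100 uM galactose in 20 mM HEPES pH 8.0, 5 mM MgCl2, 60 mM NaCl, 1 mM DTT, 0.01% BSA. After 1 h at room temperature, leftover ATP was read by Kinase-Glo Plus luminescence.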
USP2a block – blocks human ubiquitin-specific protease USP2a; USP2 core, Ub-CHOP2 coupled fluorogenic reporter, 485/531; Potency, µM (doses to about 38.3 µM), most hits filed as inhibitors; 0.01% of 330,000 active
Target sequence (O75604 whole entry, looked up): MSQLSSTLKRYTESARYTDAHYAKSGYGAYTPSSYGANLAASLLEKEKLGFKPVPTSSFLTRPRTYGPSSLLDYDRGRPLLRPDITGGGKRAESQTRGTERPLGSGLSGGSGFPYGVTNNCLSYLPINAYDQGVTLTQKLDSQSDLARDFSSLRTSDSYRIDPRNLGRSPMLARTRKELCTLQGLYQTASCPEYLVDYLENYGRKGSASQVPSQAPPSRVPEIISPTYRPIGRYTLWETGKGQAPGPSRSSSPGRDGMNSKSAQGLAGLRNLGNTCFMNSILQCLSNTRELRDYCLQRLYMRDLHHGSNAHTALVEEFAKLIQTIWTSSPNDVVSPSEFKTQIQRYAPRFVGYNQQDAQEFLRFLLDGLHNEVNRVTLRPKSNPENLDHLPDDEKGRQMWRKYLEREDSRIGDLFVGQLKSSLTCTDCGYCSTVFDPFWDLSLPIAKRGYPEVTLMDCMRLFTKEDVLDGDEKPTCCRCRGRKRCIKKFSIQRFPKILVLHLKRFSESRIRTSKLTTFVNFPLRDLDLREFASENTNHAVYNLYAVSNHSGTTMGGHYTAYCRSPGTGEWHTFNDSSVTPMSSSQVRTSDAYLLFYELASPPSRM
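Cell-free coupled assay: 10nM USP2 core preincubated 30min RT with compound in Tris-HCl pH 8.0/CaCl2/CHAPS buffer, then 25nM Ub-CHOP2 and 25nM reporter substrate; fluorescence (Ex 485/Em 531) read after 60min RT, normalized to NEM inhibition, concentration-response curves fitted.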
Each line names hits and unclear results; the compound was inactive in the other large screens; ! = not confirmed by another sample. Many of the other results were omitted from the sample, so hits are more common in it than they were. Unless noted, calls come from the whole dose curve; as a rule, active = well fitted inhibition curve with a large enough effect; inconclusive = small, poorly fitted or top-dose-only effect, or effect the other way; inactive = flat fitted curve, though single readings scatter.

Cc1ccc2c(c1)-c1cc(C)nn1C(c1sccc1C)N2 (stereo not given)	ClpP mod 15.8µM
O=C(O)c1ccccc1NS(=O)(=O)c1ccc2c(c1)OCCO2	none (no result: ClpP mod)
Cc1ccc(-c2csc(NC(=O)CSc3nc(C)cs3)n2)cc1	none
Cc1nc2ccc(NC(=O)N3CCSCC3)cc2nc1C	ClpP mod 25µM
CCOC(=O)c1c(/N=C/c2cc([N+](=O)[O-])ccc2O)sc(C)c1C	none
S=C(N/N=C/c1ccc2ncccc2c1)Nc1ccccc1	none
CCCNC(=O)C(Cc1ccccc1)NS(=O)(=O)c1ccc2c(c1)c(=O)n(C)c(=O)n2C (stereo not given)	none
O=c1c2ccccc2nc(SCc2nnc(-c3ccccc3)o2)n1-c1ccc(F)cc1F	ClpP mod 25µM
O=C(c1cccc(NS(=O)(=O)c2ccc(F)c(F)c2)c1)N1CCN(C(c2ccccc2)c2ccccc2)CC1	ClpP mod 32µM
c1ccc(CN2CCN(C3CCCSc4ccccc43)CC2)cc1 (stereo not given)	none (no result: Eya2 inh, GALK inh, USP2a block)
CCCCn1c(NS(=O)(=O)c2ccccc2)c(S(=O)(=O)c2ccc(C)cc2)c2nc3ccccc3nc21	ClpP mod 16µM
CC1=CC(C)(C)N2C(=O)C3(C(C#N)=C(N)OC4=C3C(=O)CCC4)c3c(C)c(C)cc1c32 (stereo not given)	none
CC(=O)OC[C@H]1O[C@@H](Sc2cccc3cccnc23)[C@H](OC(C)=O)[C@@H](OC(C)=O)[C@H]1OC(C)=O	ClpP mod 4µM
CC1CCN(c2oc(-c3ccc(COc4ccc(Cl)cc4)o3)nc2C#N)CC1	ClpP mod 25µM (no result: Eya2 inh, GALK inh, USP2a block)
CC1CCN(C(=O)CSc2nc(N)c3c4c(sc3n2)CN(C)CC4)CC1	ClpP mod 28µM
CCOc1ccc2[nH]c(C)c(CN3CCN(C)CC3)c(=O)c2c1	none
O=c1c2ccccc2c(C=NCCO)c(O)n1-c1ccccc1	none
Cc1cc2n(n1)C(c1sccc1C)Nc1ccccc1-2 (stereo not given)	ClpP mod 17.8µM
COc1ccc(S(=O)(=O)N2CCN(c3nc(-c4cccs4)nc4ccccc34)CC2)cc1	ClpP mod 28µM! (no result: Eya2 inh, GALK inh, USP2a block)
O=C(Cn1nnc(-c2ccccc2NC(=O)c2ccccc2F)n1)NCc1ccco1	none
Cc1cc(-c2ccc(Cl)cc2)n2nc(N)nc2n1	ClpP mod 18µM
C/C=C(/C)C(=O)O[C@@H]1c2c(ccc3ccc(=O)oc23)OC(C)(C)[C@@H]1OC(C)=O	none (no result: GALK inh)
O=C(c1cc2ccccc2c(=O)o1)N1CCCc2ccccc21	none
Cc1cccc(/C=N/NC(=O)c2cc3c(s2)-c2ccccc2CC3)c1	ClpP mod 28µM
NC(=O)Cn1cc(C(=O)c2cccs2)c2ccccc21	ClpP mod 20µM
O=c1[nH]c(SCc2ccc(Cl)cc2)nc2[nH]ncc12	none
Cc1cnc(NC(=O)C2CC(=O)N(c3ccc4c(c3)OCCO4)C2)s1 (stereo not given)	ClpP mod 28µM (no result: GALK inh)
COc1cccc(Cn2c3ccc(NC(=O)Cc4ccccc4C)cc3c(=O)n2C)c1	none (no result: Eya2 inh, GALK inh, USP2a block)
Cc1[nH]c(=O)[nH]c(=O)c1S(=O)(=O)N1CCC(C(=O)NC(C)c2ccccc2)CC1 (stereo not given)	none (no result: GALK inh)
CCCC(=O)C1=C(O)C(C(=O)OC)C(C)(C)CC1=Nc1ccc(Br)cc1 (stereo not given)	none
CCOC(=O)N1CCN(c2nc(-c3cccs3)nc3ccccc23)CC1	none (no result: ClpP mod)
COc1ccc(-c2noc(CC(=O)Nc3ccc(C)c(F)c3)n2)cc1	none (no result: Eya2 inh, GALK inh, USP2a block)
O=Cc1cn(-c2ccccc2)nc1-c1cc2cc(O)ccc2oc1=O	none
CCOc1ccc(-n2cnnn2)cc1S(=O)(=O)NCc1ccccc1	none
COc1ccc(-c2nc(CS(=O)CC(=O)NCCC3=CCCCC3)c(C)o2)cc1 (stereo not given)	none
CCOC(=O)c1cc2c(=O)n3cccc(C)c3nc2n(CCCOC)c1=NC(=O)c1cccnc1	ClpP mod 16µM
Cc1nn(-c2ccccn2)c2nc(-c3cccs3)cc(C(=O)NCc3ccco3)c12	ClpP mod 13µM
CCC(CC)C(=O)N(C)c1c(C)nc2c(OCc3ccccc3OC)cccn12	none (no result: Eya2 inh, GALK inh, USP2a block)
Cc1ccc(N(CC(=O)NCCc2ccccc2)S(=O)(=O)N(C)C)cc1	none (no result: Eya2 inh, GALK inh, USP2a block)
CCOc1ccc(-n2c(Cc3ccccc3)nnc2SCc2c(C)noc2C)cc1	ClpP mod 2.8µM
COc1cc(Cl)c(C)cc1NC(=O)C1CCN(c2nc3ccccc3n3cccc23)CC1	none (no result: Eya2 inh, GALK inh, USP2a block)
Cc1cccc(OCc2ccc(-c3nc(C#N)c(N4CCN(c5ccccc5)CC4)o3)o2)c1	none (no result: Eya2 inh, GALK inh, USP2a block)
CC(=O)Nc1ccc2ccc3cccc4ccc1c2c34	ClpP mod 14.1µM
CCc1nc2c(c(=O)[nH]1)C(CC)(CC)Cc1ccccc1-2	none
CCOC(=O)[C@]12CCC=C1N(Cc1ccc(Cl)cc1Cl)C(=O)[C@H](CC(=O)NCc1ccc(OC)c(OC)c1)C2	none (no result: Eya2 inh, GALK inh, USP2a block)
O=C(CNCC1CCCO1)Nc1ccccc1N1CCOCC1 (stereo not given)	none
C/C(=N\NC(=O)c1ccc(CN2CCc3ccccc3C2)cc1)c1ccccc1O	none (no result: ClpP mod)
Cc1noc(C)c1NC(=O)N(C)C[C@H]1Oc2c(NS(=O)(=O)c3cccs3)cccc2C(=O)N([C@H](C)CO)C[C@@H]1C	none (no result: GALK inh)
Cc1oc(-c2ccc(Cl)cc2)nc1CS(=O)CC(=O)NCc1ccc2c(c1)OCO2 (stereo not given)	none (no result: GALK inh)
Brc1c(CSc2nc3ccccc3s2)nc2ncccn12	ClpP mod 28µM
COC(=O)c1cc(NC(=O)CSC2=NCCS2)cc(C(=O)OC)c1	ClpP mod 25µM
O=C(O)c1ccc(NC(=O)c2cccc(N3C(=O)C4C5CCC(C5)C4C3=O)c2)cc1 (stereo not given)	ClpP mod 25µM (no result: GALK inh)
CCCCN(C)C(=O)CCC(=O)NNc1nc2ccccc2c2nc(C)nn12	ClpP mod 25.1µM!
CCN(CC)CC(O)COc1ccc2c(c1)OCO2 (stereo not given)	ClpP mod 12.6µM
C/C(=N\NC(=O)c1ccc(CSc2cccc3cccnc23)cc1)C1CCCCC1	ClpP mod 28µM
COc1ccc(CCNC(=O)Cc2c(C)c3cc4c(C(C)(C)C)coc4c(C)c3oc2=O)cc1	none (no result: Eya2 inh, GALK inh, USP2a block)
O=C(c1ccc(F)cc1)N1CCC(C(=O)N(Cc2ccccc2)c2ccccc2)CC1	none (no result: GALK inh)
O=C(Cn1cc(SCc2ccc(F)cc2)c2ccccc21)N1CCOCC1	ClpP mod 2.8µM
CCc1ccccc1N(C)S(=O)(=O)c1ccc2[nH]cc(C(=O)NCCOC)c(=O)c2c1	ClpP mod 28µM (no result: Eya2 inh, GALK inh, USP2a block)
Cc1cc(OCC(=O)N(Cc2ccccc2)C2CCS(=O)(=O)C2)ccc1Cl (stereo not given)	none
NC(=O)c1ccccc1N/C=C1\CCCCC1=O	none
CCCc1cc(C(=O)Nc2ccc(OC)cc2[N+](=O)[O-])cs1	none
Cc1ccc2nc(Cl)c3cc(C(=O)N(CCN(C)C)Cc4ccco4)sc3c2c1	ClpP mod 25µM
O=C(N/N=C/c1ccc2nccnc2c1)c1cccc([N+](=O)[O-])c1	none (no result: ClpP mod)
COc1ccc(-c2nc(CSCC(=O)NCCC3=CCCCC3)c(C)o2)cc1OC	ClpP mod 25µM
CC=Cc1cc2c(c(=O)o1)C(=O)C(O)C(C)O2 (stereo not given)	ClpP mod 13µM (no result: Eya2 inh, GALK inh, USP2a block)
O=c1[nH]c(CN2CCCCC2)nc2c1C1(CCCCC1)Cc1ccccc1-2	none
O=C(CSc1nnc(-c2ccc3c(c2)OCCO3)o1)N1CCCC1	none
CC(C)(C)c1cccc(S(=O)(=O)N2CCN(c3nc(-c4cccs4)nc4ccccc34)CC2)c1	none (no result: Eya2 inh, GALK inh, USP2a block)
